TGFb SMAD3 inh: qHTS for Inhibitors of TGF-b. HepG2 CAGA-GFP TGF-b/SMAD3 reporter, GFP fluorescence, 18 h; TGF-beta stimulated, 500 pg/mL final. Potency, µM (highest dose often 46.1 µM), actives largely listed as inhibitors. 410,000 tested, 1.2% active. AID 588855, 2011; also: nearly all actives have a fitted effect of over 65% in size
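Inhibition of TGF-beta-driven CAGA-GFP reporter expression in HEPG2 cells is measured by cellular GFP fluorescence after 18 h stimulation with 500 pg/mL recombinant TGF-beta in 1% FBS medium at 37 degrees C.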
Gal4-VP16 FLuc: VP16 counterscreen qHTS for inhibitors of ROR gamma transcriptional activity | Drosophila S2 Gal4-VP16 UAS-luciferase, luminescence, 20 h | Potency, µM (doses to about 53.6 µM), hits mostly inhibitors | 310,000 tested, 3.5% active;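 also: Gal4-VP16 expression switched on by copper sulfate through the metallothionein promoter; nearly all actives have a fitted effect of over 50% in size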
ATXN2 expr inh: Primary qHTS for Inhibitors of ATXN expression. 360,000 tested, 0.72% active. Potency, µM (top dose mostly 57 µM), hits mostly inhibitors. AID 1745845, 2022. HEK-293 ATXN2-luciferase reporter, luminescence, 24 h; also: nearly all actives have a fitted effect of over 55% in size
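ATXN2-luciferase reporter cells (luciferase flanked by upstream and downstream ATXN2 gene portions) were treated 24 h at 37 °C with compounds at up to 57 uM. SteadyGlo luminescence gave expression; GF-AFC fluorescence gave viability.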
HepG2 tox: qHTS for Inhibitors of TGF-b: Cytotox Counterscreen; HepG2 CAGA-GFP viability, ATP luminescence, 18 h; Potency, µM (titrated, usually from 46.1 µM), hits mostly cytotoxic; 410,000 tested, 0.76% active; AID 588856, 2011
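HepG2 CAGA-GFP cells (1000/well, DMEM with 1% FBS) received compound, then TGF-beta at 500 pg/mL final, and were incubated 18 hours at 37 degrees C. Viability was read by CellTiter-Glo luminescence. Media-only wells were set as complete cell-killing and DMSO as no toxicity.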
RORg inh: qHTS for inhibitors of ROR gamma transcriptional activity | Nuclear receptor ROR-gamma (Mus musculus), P51450 | Potency, µM (series often up to 53.6 µM), most hits filed as inhibitors | Drosophila S2 Gal4-RORgamma UAS-luciferase reporter, 20 h | 310,000 tested, 5.4% active; also: nearly all actives have a fitted effect of over 60% in size
Target sequence (P51450 whole entry, looked up, the tested form may be a part): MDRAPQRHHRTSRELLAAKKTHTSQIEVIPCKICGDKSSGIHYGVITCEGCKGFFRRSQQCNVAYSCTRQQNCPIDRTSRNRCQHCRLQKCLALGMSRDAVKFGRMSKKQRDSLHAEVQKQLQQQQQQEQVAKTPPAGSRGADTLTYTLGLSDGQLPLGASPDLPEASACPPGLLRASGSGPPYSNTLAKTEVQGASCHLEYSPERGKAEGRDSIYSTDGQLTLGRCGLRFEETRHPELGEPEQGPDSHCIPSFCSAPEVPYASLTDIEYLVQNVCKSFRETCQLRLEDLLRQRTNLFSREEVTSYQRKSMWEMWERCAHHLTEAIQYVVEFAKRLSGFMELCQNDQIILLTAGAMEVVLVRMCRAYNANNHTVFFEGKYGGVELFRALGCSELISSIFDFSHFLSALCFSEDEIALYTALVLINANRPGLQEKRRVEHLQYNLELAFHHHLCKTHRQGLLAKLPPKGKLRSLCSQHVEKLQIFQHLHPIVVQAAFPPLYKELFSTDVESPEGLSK
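A Gal4/UAS one-hybrid system in insect cells: metallothionein-promoter Gal4–ROR gamma fusion plus Photinus luciferase reporter. Copper sulfate 700 uM final, 20 hr ambient incubation, luminescent detection after 10 min with reagent.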
ATXN viability: Viability Counterscreen for Primary qHTS for Inhibitors of ATXN expression; S2 cells (HEK-293 line with an ATXN2-luciferase reporter) viability, CellTiter-Fluor protease fluorescence, 24 h; Potency, µM (doses to about 56.7 µM), usual class: cytotoxic; 400,000 tested, 0.49% active; AID 651635, 2014; also: nearly all actives have a fitted effect of over 40% in size
Each line names hits and unclear results; the compound was inactive in the other large screens. Shown are actives, neighbours in structure and some others; about 6.1% of the full set was active somewhere. Calls follow the shape of the dose curve; as a rule, active = well fitted curve in the direction sought with a large enough effect; inconclusive = small, poorly fitted or top-dose-only effect, or another doubt; inactive = no such curve, though single readings can be large; an effect the other way counts as inactive or inconclusive.

Cc1ccc(NC(=O)c2ccc(F)c(S(=O)(=O)NCCc3ccccc3)c2)cc1F	TGFb SMAD3 inh 11.2µM, HepG2 tox 10µM (no result: Gal4-VP16 FLuc, ATXN2 expr inh, RORg inh, ATXN viability)
Cc1ccc(-n2c(COc3cccc(C)c3)n[nH]c2=S)cc1	Gal4-VP16 FLuc inconclusive, RORg inh inconclusive
COc1ccc(Cl)cc1NC(=O)c1cc(-c2ccc3c(c2)OCO3)on1	none (no result: Gal4-VP16 FLuc, RORg inh)
COCCc1nn2c(=O)cc(COC(=O)c3ccccc3C)nc2s1	none (no result: Gal4-VP16 FLuc, ATXN2 expr inh, RORg inh, ATXN viability)
O=C(N/N=C/C=C\c1ccccc1[N+](=O)[O-])c1cc(-c2ccccc2)nc2ccccc12	Gal4-VP16 FLuc 2.8µM, RORg inh 1.6µM
CCCN1CCCc2cc(CN(CCCN3CCOCC3)C(=O)Nc3ccc(OCC)cc3)ccc21	ATXN viability inconclusive
CCCCNC(=S)N/N=C1\C(=O)c2cccc3cccc1c23	Gal4-VP16 FLuc inconclusive, RORg inh inconclusive
CCn1c(COc2cccc(C)c2)nc2ccccc21	Gal4-VP16 FLuc inconclusive, RORg inh 10µM
Cc1cccnc1CN1CCN(Cc2nc(C(c3ccccc3)c3ccccc3)no2)CC1	TGFb SMAD3 inh inconclusive, RORg inh 11µM (no result: ATXN2 expr inh)
COc1ccccc1OCc1nc2ccccc2n1C	Gal4-VP16 FLuc inconclusive, ATXN viability inconclusive
Cc1cc(C(=O)N/N=C/c2ccc([N+](=O)[O-])cc2)c2ccccc2n1	ATXN2 expr inh inconclusive, RORg inh inconclusive
C/C(=N\NC(=S)NCCc1ccccc1)c1ccc(C)cc1	Gal4-VP16 FLuc 5µM, RORg inh 2.8µM
CCn1ncc(/C=N\NC(=O)c2csc3ccccc23)c1C	Gal4-VP16 FLuc inconclusive, RORg inh 10µM
Cc1ccc(C)c(NC(=S)NCCc2ccc(F)cc2)c1	TGFb SMAD3 inh inconclusive, Gal4-VP16 FLuc 3.2µM, RORg inh 2.5µM (no result: ATXN2 expr inh)
NNC(=S)Nc1cccc(Cl)c1	Gal4-VP16 FLuc inconclusive, RORg inh 7.9µM
Cc1ccc2oc(Nc3nc(-c4ccccc4)cc(=O)[nH]3)nc2c1	RORg inh 2.8µM, ATXN viability inconclusive
CC1S/C(=N/N=C/c2ccco2)N(Cc2ccccc2)C1=O (stereo not given)	none (no result: ATXN2 expr inh)
CCOc1ccc(C2C(=O)N(C3CCCCCC3)CC(=O)N2CCc2ccc(OC)c(OC)c2)cc1OC (stereo not given)	none (no result: Gal4-VP16 FLuc, ATXN2 expr inh, RORg inh, ATXN viability)
Cn1ccnc1C(O)c1cc(C(C)(C)C)c(O)c(C(C)(C)C)c1 (stereo not given)	TGFb SMAD3 inh 15.8µM, Gal4-VP16 FLuc inconclusive, RORg inh 10µM
Cn1ncc2c(Nc3cccc(Cl)c3)nc(Nc3cccc(Cl)c3)nc21	TGFb SMAD3 inh inconclusive, Gal4-VP16 FLuc inconclusive, ATXN2 expr inh inconclusive, HepG2 tox 22µM
Cc1cc(C)c(O)c(-c2cc(C(=O)Nc3ccc(S(=O)(=O)N4CCOCC4)cc3)[nH]n2)c1	TGFb SMAD3 inh inconclusive, Gal4-VP16 FLuc inconclusive, ATXN2 expr inh 18µM, RORg inh inconclusive, ATXN viability inconclusive
Cc1ccc(C(=O)N(Cc2cc3cccc(C)c3nc2N(C)C)CC2CCCO2)cc1 (stereo not given)	none (no result: TGFb SMAD3 inh, Gal4-VP16 FLuc, ATXN2 expr inh, HepG2 tox, RORg inh)
Cc1cc(Br)cc2c(C(=O)OCC(=O)c3ccccc3)cc(-c3ccccc3)nc12	none (no result: Gal4-VP16 FLuc, RORg inh)
N#CCCn1c(=S)[nH]c2ccccc21	none
CCCC[C@H](CN[C@@H](CNC)[C@H](C)CC)NCCC12CCC(CC1)C2	TGFb SMAD3 inh inconclusive, ATXN2 expr inh 28.2µM, ATXN viability 28.2µM
COCCNC(=S)NC(=O)CC12CC3CC(CC(C3)C1)C2	Gal4-VP16 FLuc inconclusive, RORg inh 2.5µM
O=C(CSc1nc(-c2ccccc2)no1)N1CCN(c2ccc(F)cc2)CC1	none (no result: Gal4-VP16 FLuc, RORg inh)
CCOC(=O)c1sc(Nc2nc3cc4c(cc3s2)OCO4)cc1C	Gal4-VP16 FLuc 6.31µM, RORg inh 5.01µM
CCCCCOc1ccc(Br)cc1CSC(=N)N	TGFb SMAD3 inh inconclusive, Gal4-VP16 FLuc 7.08µM (no result: ATXN2 expr inh, ATXN viability)

Source: PubChem (National Center for Advancing Translational Sciences (NCATS))
